We go through 8 molecules from PubChem BioAssay (NCI).

Compounds without any hit were thinned out: in the full panel of roughly 83,000, 20% have a hit.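 Assay: single dose, 48 h. Readout: percent growth (0 = no net growth; negative = cell death). Active: <10.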 Unmarked numbers belong to inactive results. The source made the active and inactive calls.

Some test systems named below: NCI-H226 lung; NCI-H322M lung; HOP-62 NSCLC; NCI-H460 lung; HOP-92 NSCLC; NCI-H522 lung; A549/ATCC NSCLC; 786-0 renal; COLO 205 colon; DU-145 prostate; K-562 leukemia; MALME-3M melanoma; MDA-MB-231 breast; SF-268 CNS; SF-295 CNS; SF-539 CNS; UACC-257 melanoma; M14 melanoma; RXF 393 renal.
Common to all, as to test: NCI-60 one-dose screen, 48 h (100 = growth as untreated, 0 = no growth, -100 = all killed)
What all share (settings): 10 µM unless noted

On to `COc1ccc(NS(=O)(=O)c2ccc(C)cc2)c([N+](=O)[O-])c1`, for which the growth in the assay on NCI-H226 lung was 90.8%; with NCI-H322M lung, 94%; in the assay with HOP-62 NSCLC, 97.3%; in the assay with NCI-H460 lung it was 106%; in the assay with HOP-92 NSCLC it was 83.5%; in the assay with NCI-H522 lung it was 87.9%. In addition, the growth with A549/ATCC NSCLC was 99.7%; with 786-0 renal, 107%; in the assay with COLO 205 colon, 112%; with DU-145 prostate it was 111%; with K-562 leukemia, 93.2%; with MALME-3M melanoma, 96.2%. Moreover, the growth was 96% in the assay with MDA-MB-231 breast; 101% with SF-268 CNS; 110% in the assay on SF-295 CNS; 110% in the assay on SF-539 CNS; 98.7% in the assay with UACC-257 melanoma; 109% in the assay with M14 melanoma.

In the case of `COc1cc(C2CC(c3cccc(Nc4ccncc4)c3)=NN2c2cc(Cl)cc(Cl)c2)cc(OC)c1OC` (stereo unspecified), the growth was 87% in the assay on NCI-H226 lung; 64.2% in the assay with NCI-H322M lung; -29.2% (active) with HOP-62 NSCLC; -68.4% (active) with NCI-H460 lung; 37.4% in the assay on HOP-92 NSCLC; 0.35% (active) in the assay on NCI-H522 lung. Besides, the growth in the assay on A549/ATCC NSCLC was 17.9%; in the assay on 786-0 renal, 101%; with COLO 205 colon it was -58.7% (active); in the assay on DU-145 prostate it was -18.1% (active); in the assay on K-562 leukemia it was -1.05% (active); with MALME-3M melanoma, -77.9% (active). Also, the growth is 19.8% in the assay with MDA-MB-231 breast; 42.4% in the assay on SF-268 CNS; 1.81% (active) in the assay with SF-295 CNS; 70% in the assay with SF-539 CNS; 1.77% (active) in the assay with UACC-257 melanoma; 96.2% with M14 melanoma.

Consider `Clc1ccc(N2N=C(c3cccc(Nc4ccncc4)c3)CC2c2ccc3c(c2)OCO3)cc1` (stereo unspecified), for which the growth is 82.5% in the assay with NCI-H226 lung; 68.6% with NCI-H322M lung; 42.4% in the assay with HOP-62 NSCLC; -65.4% (active) in the assay with NCI-H460 lung; 47.9% with HOP-92 NSCLC; 57.2% in the assay with NCI-H522 lung. For the same molecule, the growth was 36.4% with A549/ATCC NSCLC; 56.9% in the assay with 786-0 renal; -52.8% (active) in the assay on COLO 205 colon; 41.9% in the assay on DU-145 prostate; 5.23% (active) with K-562 leukemia; 25.5% in the assay with MALME-3M melanoma. In addition, the growth was 37.8% in the assay on MDA-MB-231 breast; 63.1% in the assay on SF-268 CNS; 39% in the assay on SF-295 CNS; 81.9% with SF-539 CNS; 86% in the assay with UACC-257 melanoma; -52.4% (active) with M14 melanoma.

For `O=C(Nc1ccc2cc3ccc(NC(=O)N4CCCCCC4)cc3nc2c1)N1CCCCCC1`, the growth was -58.5% (active) in the assay on NCI-H226 lung; 31.4% in the assay on NCI-H322M lung; -47.4% (active) in the assay with HOP-62 NSCLC; -55.6% (active) with NCI-H460 lung; -77.8% (active) in the assay on HOP-92 NSCLC; -70.4% (active) with NCI-H522 lung. Further, the growth with A549/ATCC NSCLC was -11.3% (active); in the assay with 786-0 renal, -57.9% (active); in the assay on COLO 205 colon it was -48.8% (active); with DU-145 prostate, -25.7% (active); with K-562 leukemia it was -11.1% (active); in the assay with MALME-3M melanoma it was -85.3% (active). Further, the growth in the assay on MDA-MB-231 breast was -69.1% (active); with RXF 393 renal, -76.3% (active); in the assay with SF-268 CNS, -41.3% (active); in the assay on SF-295 CNS it was -79.4% (active); with SF-539 CNS it was -71.1% (active); in the assay with UACC-257 melanoma, -75.7% (active). The growth in the assay on M14 melanoma is -66.2% (active).

Regarding `COc1cc2nnn3c4ncccc4c(N=O)c3c2cc1OC`, the growth in the assay on NCI-H226 lung is 97%; in the assay on NCI-H322M lung, 78.6%; with HOP-62 NSCLC, 106%; with NCI-H460 lung, 84.9%; in the assay with HOP-92 NSCLC, -12% (active); in the assay with NCI-H522 lung, -34.3% (active). In addition, the growth with A549/ATCC NSCLC was 95.2%; in the assay on 786-0 renal, 48.2%; in the assay with COLO 205 colon, 102%; in the assay with DU-145 prostate it was 102%; in the assay on MALME-3M melanoma, 91.2%; in the assay with MDA-MB-231 breast it was 78.6%. Besides, the growth with SF-268 CNS was 30.3%; in the assay with SF-295 CNS, 111%; in the assay with SF-539 CNS it was 98.6%; in the assay with UACC-257 melanoma it was 76.1%; in the assay on M14 melanoma, 104%.

With `Nc1c(C(=O)Nc2cccc3ccncc23)sc2nc3c(cc12)C(=O)CCC3`, the growth is 73.8% with NCI-H226 lung; 72.3% with NCI-H322M lung; 62.8% in the assay on HOP-62 NSCLC; 11.6% in the assay on NCI-H460 lung; 69.6% in the assay on HOP-92 NSCLC; -15.7% (active) in the assay with NCI-H522 lung. The growth in the assay with A549/ATCC NSCLC was 38.6%; with 786-0 renal it was 44.5%; with COLO 205 colon, 28.2%; in the assay on DU-145 prostate it was 38.5%; with K-562 leukemia it was 24.8%; in the assay with MALME-3M melanoma, 63.7%. In addition, the growth was 62.8% with MDA-MB-231 breast; 29.8% in the assay with RXF 393 renal; 55.1% with SF-268 CNS; 20.1% in the assay on SF-295 CNS; 16.1% in the assay on SF-539 CNS; 49.2% in the assay with UACC-257 melanoma. Besides, the growth in the assay with M14 melanoma was 26.1%.

Turning to `O=C1c2ccccc2-c2c1c1c(NCCCO)nc3ccccc3c1n2Cc1ccccc1`, the growth in the assay on NCI-H226 lung is 21.5%; with NCI-H322M lung, 29.6%; in the assay on HOP-62 NSCLC it was -35.5% (active); in the assay on NCI-H460 lung it was -29% (active); in the assay with HOP-92 NSCLC it was -33.4% (active); in the assay on NCI-H522 lung, 23.3%. Moreover, the growth with A549/ATCC NSCLC was 16%; in the assay on 786-0 renal, -74.3% (active); in the assay on COLO 205 colon, 62%; in the assay on DU-145 prostate, 13.2%; with K-562 leukemia, 16.9%; in the assay with MALME-3M melanoma it was -54.6% (active). The growth in the assay with MDA-MB-231 breast is -2.22% (active); in the assay on RXF 393 renal, -52.2% (active); with SF-268 CNS, -5.13% (active); with SF-295 CNS, 23.1%; with SF-539 CNS it was -49.2% (active); in the assay with UACC-257 melanoma, 56.5%. Besides, in the assay on M14 melanoma, the growth was -53% (active).

Turning to `O=S(=O)(NCCCNc1nccc(-c2c(-c3ccc(F)c(O)c3)nc3sccn23)n1)c1ccc(F)cc1`, the growth with NCI-H226 lung was 11%; in the assay with NCI-H322M lung, 5.97% (active); in the assay on HOP-62 NSCLC, 19.9%; with NCI-H460 lung, 6.31% (active); in the assay on HOP-92 NSCLC it was 6.16% (active); with NCI-H522 lung, -9.08% (active). In addition, the growth was 10.2% in the assay with A549/ATCC NSCLC; 14.1% in the assay with 786-0 renal; 11.5% with COLO 205 colon; 11.5% in the assay with DU-145 prostate; 3.41% (active) in the assay on K-562 leukemia; -14.7% (active) in the assay on MALME-3M melanoma. The growth with MDA-MB-231 breast is -23.1% (active); with SF-268 CNS, 9.56% (active); with SF-295 CNS it was -12.1% (active); in the assay with SF-539 CNS it was 18.5%; with UACC-257 melanoma, -10% (active); in the assay on M14 melanoma it was 6.75% (active).
